Compound activity (PubChem)
MPTP inh: mitochondrial permeability transition pore inhibitors, primary screen, biochemical, isolated mouse mitochondria, absorbance; Ca2+ swelling absorbance, 30 min; inhibition, % at 10 µM; hit rate 1.4% among 360,000;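 active means inhibition of 50% or more, scaled per plate between neutral and stimulator controls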
tim23-1 inh: growth inhibitors of tim23-1 mutant yeast, primary screen, luminescence, uHTS | hit rate 1.3% among 330,000 | inhibition, % at 20 µM | S. cerevisiae tim23-1 growth, BacTiter-Glo luminescence, 24 h;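 active means growth inhibition of the mutant yeast at or above 50%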;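 further: temperature-sensitive mutant grown at 25 °C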
Mdm2 MdmX PPI: inhibitors of human Mdm2-MdmX association, primary screen, cell-based, luminescence, split luciferase, SaOS-2, uHTS | Protein Mdm4 (Homo sapiens) + E3 ubiquitin-protein ligase Mdm2 (Homo sapiens), … | SaOS-2 split-luciferase Mdm2/MdmX complementation | inhibition, % at 8 µM | hit rate 3% among 330,000;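 active means inhibition of at least 50% at 8 µM in the primary screen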
tim10-1 inh: growth inhibitors of tim10-1 mutant yeast, primary screen, luminescence, uHTS; hit rate 2.2% among 330,000; inhibition, % at 20 µM; S. cerevisiae tim10-1 ts strain growth, BacTiter-Glo, 24 h;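 active means inhibition of at least 40%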;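 further: mutant grown at 25 °C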
TIM10 inh: growth inhibitors of isogenic TIM10 control yeast, primary screen, counter-screen for tim10-1 yeast inhibitor project, luminescence, uHTS; S. cerevisiae TIM10 strain growth, BacTiter-Glo luminescence, 24 h; inhibition, % at 10 µM; hit rate 1.4% among 330,000;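 active means inhibition of 40% or more at the single tested concentration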;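 further: wild-type TIM10 isogenic control strain grown at permissive 25 °C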
tim23-1 confirm: tim23-1 mutant yeast growth inhibitors, confirmation, luminescence, single concentration; inhibition, % at 20 µM; S. cerevisiae tim23-1 growth, BacTiter-Glo luminescence, 24 h; hit rate 83% among 4,400; shares compounds with tim23-1 inh;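 active means inhibition above about 39% in either of two replicate wells at 20 µM, limit read from the data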;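 further: temperature-sensitive tim23-1 mutant grown at 25 °C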
Mdm2 MdmX conf: Mdm2-MdmX complex disruptors, retested hits, confirmation, luminescence, single concentration; inhibition, % at 8 µM; Mdm2-MdmX binding, luminescent assay; shares compounds with Mdm2 MdmX PPI; hit rate 55% among 10,000; AID 489028, 2010; in the data active means inhibition above about 40%
FLuc counter: full-length luciferase signal inhibition, confirmation, counter-screen for Mdm2/MdmX interaction inhibitor project, cell-based, single concentration, SaOS-2 | hit rate 77% among 6,200 | SaOS-2 full-length luciferase counterscreen, luminescence | AID 504607, 2011 | inhibition, % at 8 µM | shares compounds with Mdm2 MdmX PPI;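 active means mean inhibition at 8 µM reaching about 37%, which flags the compound as non-specific, limit read from the data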;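 further: p53-null SaOS-2 cells with luciferase driven by a doxycycline-inducible promoter; compound on cells about two nights before reading with doxycycline added after day one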
Large screens that a line does not name were inactive (follow-up assays come after a bar, where shown). Shown are actives, neighbours in structure and some others; about 6.3% of the full set was active somewhere.

CCCN1C(=O)C(=O)c2cc(Cl)ccc21	tim23-1 inh 61, Mdm2 MdmX PPI 73 | tim23-1 confirm 40 | Mdm2 MdmX conf 67 | FLuc counter 45
N=c1c2c(-c3ccccc3)c(-c3ccccc3)n(Cc3ccco3)c2ncn1Cc1ccccc1	tim23-1 inh 86, Mdm2 MdmX PPI 100 | tim23-1 confirm 59 | Mdm2 MdmX conf 62 | FLuc counter inactive
Cn1nnnc1Sc1ncnc2scc(-c3ccc(Br)cc3)c12	tim23-1 inh 68, Mdm2 MdmX PPI 99 | tim23-1 confirm 59 | Mdm2 MdmX conf 100 | FLuc counter 53
COc1cccc(CNc2nc3cc(-c4ccccc4CO)sc3c(=O)n2C)c1	none (no result: tim23-1 inh, Mdm2 MdmX PPI, tim10-1 inh, TIM10 inh)
O=C(O)c1cccc2cccc(-c3c4ccc(=O)c(O)c-4oc4c(O)c(O)ccc34)c12	none (no result: tim23-1 inh, Mdm2 MdmX PPI, tim10-1 inh, TIM10 inh)
CCc1c(C)nc2cc(-c3ccc(OC)c(OC)c3)nn2c1N1CCC(C)CC1	none
Cc1ccc(OCCN2C(=O)C(=O)c3cc(C)ccc32)cc1	tim23-1 inh 57, Mdm2 MdmX PPI 62 | tim23-1 confirm 53 | Mdm2 MdmX conf 61 | FLuc counter 79
CC(C)Cn1cnc2c(c(-c3ccccc3)c(-c3ccccc3)n2Cc2ccco2)c1=N	tim23-1 inh 76, Mdm2 MdmX PPI 91 | tim23-1 confirm 41 | Mdm2 MdmX conf inactive
COc1ccc(S(=O)(=O)N(C)C[C@@H]2Oc3cc(Br)ccc3S(=O)(=O)N([C@H](C)CO)C[C@@H]2C)cc1	none (no result: tim23-1 inh, Mdm2 MdmX PPI, tim10-1 inh, TIM10 inh)
COc1ccc2nc3oc(C(=O)N4CCCCC4)cc3cc2c1	none
Nc1[nH]c(C(=O)c2ccccc2)c(-c2c(F)cccc2F)c1C(=O)c1ccc(Cl)c(Cl)c1	none (no result: tim23-1 inh, Mdm2 MdmX PPI, tim10-1 inh, TIM10 inh)
CCOC(=O)CS(=O)(=O)c1nc(-c2ccc(F)cc2)cc(C(F)(F)F)n1	tim23-1 inh 69, Mdm2 MdmX PPI 100 | tim23-1 confirm inactive | Mdm2 MdmX conf 98 | FLuc counter 51
O=C(Nc1ccc(C(=O)O)cc1)Nc1ccc([N+](=O)[O-])cc1	none
CC(C)c1nc(NCCO)c(C#N)c2c1CCCC2	tim23-1 inh 54, Mdm2 MdmX PPI 53 | tim23-1 confirm 39 | Mdm2 MdmX conf 57 | FLuc counter inactive
CCOC(=O)CC1C(=O)NCCN1c1nc2ccc(C)cn2c(=O)c1/C=C1\SC(=S)N(CC(C)C)C1=O (centres undefined)	none
ClC(Cl)(Cl)c1nc2ccccc2n2nncc12	tim23-1 inh 54, Mdm2 MdmX PPI 77 | tim23-1 confirm inactive | Mdm2 MdmX conf 60 | FLuc counter inactive
Cc1c(C(=O)O)c2cc(O)ccc2n1-c1ccccc1	none
COc1ccccc1S(=O)(=O)N(C)C[C@@H]1OCc2cn(nn2)CCCC(=O)N([C@@H](C)CO)C[C@H]1C	none (no result: tim23-1 inh, Mdm2 MdmX PPI, tim10-1 inh, TIM10 inh)
O=Cc1ccccc1OCCOc1ccccc1C=O	tim23-1 inh 85, Mdm2 MdmX PPI 51 | tim23-1 confirm 78 | Mdm2 MdmX conf 43 | FLuc counter 91
C[C@@H]1CCCCO[C@H](CN(C)C(=O)Cc2ccccc2)[C@@H](C)CN([C@H](C)CO)C(=O)c2cc(NC(=O)Nc3ccccc3)ccc2O1	none (no result: tim23-1 inh, Mdm2 MdmX PPI, tim10-1 inh, TIM10 inh)
Cc1cc(NS(=O)(=O)c2ccc(NC(=O)Nc3cccc(C(F)(F)F)c3)cc2)no1	none
CC12CCC(=O)N1C(C(=O)N1CCN(c3ccc([N+](=O)[O-])cc3)CC1)CS2 (centres undefined)	none
O=S(=O)(Nc1nc2ccccc2nc1NCc1ccco1)c1ccccc1	none
COc1cc(/C=C/[N+](=O)[O-])ccc1OC(=O)/C=C/c1ccc(F)cc1	tim23-1 inh 55, Mdm2 MdmX PPI 73 | tim23-1 confirm 51 | Mdm2 MdmX conf 71 | FLuc counter 51
Cc1ccc(C(=O)CCC(=O)N2CCN(C/C=C/c3ccccc3)CC2)cc1	none (no result: tim23-1 inh, Mdm2 MdmX PPI, tim10-1 inh, TIM10 inh)
